SKOV3 invasion = blocks SKOV3ip1 adhesion and invasion in omental model. SKOV3ip1-GFP adhesion/invasion on 3D omental model, fluorescence. Potency, µM (titrated, usually from 45.8 µM), for inactives: top-dose activity change, negative = inhibition, most hits filed as inhibitors. hit rate 0.1% among 46,000;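 further: potency means the concentration at half of the fitted maximal effect; plate controls were DMSO wells for no effect and tomatine positive control wells for full effect; nearly all actives have a fitted effect of over 65% in size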
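Primary human omental fibroblast/mesothelial 3D culture pre-formed 48 h. SKOV3ip1-GFP cells added with compounds (0.36-46 umol/L), incubated 2 h RT/16 h 37 C, fixed; GFP cells quantified at 488/509 nm.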
GPR32 ag = agonists of human resolvin D1 receptor DRV1 (GPR32) | CHO-K1 GPR32 beta-arrestin PathHunter luminescence, 90 min; zero percent set by DMSO-only wells | AID 1346428 | activation, % at 76.9 µM | O75388 | hit rate 2.5% among 48,000;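 active means activation of at least 60% and not above a set upper limit, about 1 call in 100 departs from these limits; inconclusive means activation of 40% to 60%, or above that upper limit; inactive means activation under 40%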; further: 0% is about no effect
Target sequence (O75388 whole entry, looked up): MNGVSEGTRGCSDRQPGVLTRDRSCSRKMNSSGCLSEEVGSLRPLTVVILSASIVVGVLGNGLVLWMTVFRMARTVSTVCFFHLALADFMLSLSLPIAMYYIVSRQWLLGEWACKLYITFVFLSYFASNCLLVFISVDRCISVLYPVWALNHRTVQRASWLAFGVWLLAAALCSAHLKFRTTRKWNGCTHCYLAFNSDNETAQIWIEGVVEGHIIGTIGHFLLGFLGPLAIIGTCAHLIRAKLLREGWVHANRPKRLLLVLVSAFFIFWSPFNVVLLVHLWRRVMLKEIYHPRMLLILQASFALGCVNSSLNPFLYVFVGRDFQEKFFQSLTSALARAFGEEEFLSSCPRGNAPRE
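Step 1: seed CHO-K1 GPR32 beta-arrestin cells, 2,500/well, overnight at 37 °C. Step 2: add compounds, 90 min at 37 °C. Step 3: detection reagent, 1 h ambient, then luminescence.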
HTT prom inh = HTT promoter inhibition | HEK293 HTT promoter firefly luciferase reporter, 24 h | hit rate 0.93% among 48,000 | Potency, µM (titrated, usually from 57.5 µM), inactives show at the highest dose activity change, negative = inhibition, hits mostly inhibitors; further: potency means the concentration at half of the fitted maximal effect; nearly all actives have a fitted effect of over 50% in size
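HEK293 Fluc reporter, 2,500 cells/well, 24 h pre-culture; cpds up to 57.5 uM final, 24 h 37 degrees C; Dual-Glo, 10 min RT; normalized vehicle = 0%, zero RLU = -100%.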
HTT-AS promoter = activates huntingtin-antisense promoter activity | HEK293 HTT-AS promoter firefly luciferase reporter, 24 h; response scale: percent change from vehicle, -100% = no light | Potency, µM (doses to about 57.5 µM), for inactives: at the highest dose activity change, positive = activation, actives largely listed as activators | hit rate 0.24% among 48,000; further: potency means the concentration at half of the fitted maximal effect; nearly all actives have a fitted effect of over 55% in size
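Luminescence was read after Dual-Glo reagent and a 10 min room-temperature incubation. Values were normalized to vehicle (0% activity) and zero RLU (-100% activity). Reporter HEK293 cells had been exposed to compounds (up to 57.5 uM final) for 24 h.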
NTMT1 inhibitor = NTMT1 methyltransferase inhibition; Q9BV86; NTMT1 MTase-Glo SAH luminescence, purified enzyme; Potency, µM (series often up to 114 µM), for the others: at the top dose activity change, negative = inhibition, most hits filed as inhibitors; hit rate 2.5% among 59,000; AID 1645870;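 further: potency means the concentration at half of the fitted maximal effect; plate controls were DMSO vehicle for no effect and no enzyme for full effect; nearly all actives have a fitted effect of over 65% in size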
Target sequence (Q9BV86 whole entry, looked up): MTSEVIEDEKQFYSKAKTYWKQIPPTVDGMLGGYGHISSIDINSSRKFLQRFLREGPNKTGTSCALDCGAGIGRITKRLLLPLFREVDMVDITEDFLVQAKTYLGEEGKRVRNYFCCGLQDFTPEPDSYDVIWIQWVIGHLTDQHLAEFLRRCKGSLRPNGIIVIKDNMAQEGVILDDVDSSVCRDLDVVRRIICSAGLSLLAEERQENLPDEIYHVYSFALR
Numbers without * were called inactive; ! = not confirmed by another sample; [ ] = remark or other dose. In the library only some 4.5% were active in any assay of this set; here they are far more common. Unless noted, the call rests on the fitted dose curve; in most records, active means well fitted curve in the direction sought with a large enough effect; inconclusive means small, poorly fitted or top-dose-only effect, or another doubt; inactive means no such curve, though single readings can be large; an effect the other way counts as inactive or inconclusive.

What do the screens show for `CN(C)S(=O)(=O)c1ccc(NC(=S)N2CCC(C(O)(c3ccccc3)c3ccccc3)CC2)cc1`?
NTMT1 inhibitor: 9%[57.5 µM]

How did COc1ccc(-c2nc3c(c(SCC(=O)Nc4cccc(O)c4)n2)Cc2c(CO)cnc(C)c2O3)cc1 do in these assays?
SKOV3 invasion: -5%; GPR32 ag: -5; HTT prom inh: -6%; HTT-AS promoter: -8%; NTMT1 inhibitor: 45µM*

How did Cc1cc(C)cc(NC(=O)C2CC(=O)N(c3ccccc3)C2)c1 (stereo not given) do in these assays?
SKOV3 invasion: inactive; GPR32 ag: 118*; HTT prom inh: -15%; HTT-AS promoter: 10%; NTMT1 inhibitor: 2%

What do the screens show for `Cc1cc(NC(=O)CCNS(=O)(=O)c2ccc3c(c2)oc(=O)n3C)ccc1Br`?
SKOV3 invasion: 11%; GPR32 ag: 12; HTT prom inh: -15%; HTT-AS promoter: -18%; NTMT1 inhibitor: 1%

What do the screens show for `Cc1ccc(N2CC(NC(=O)c3ccc(S(=O)(=O)N4CCOCC4)cc3)CC2=O)cc1C` (stereo not given)?
SKOV3 invasion: -11%; GPR32 ag: -6; HTT prom inh: inconclusive; HTT-AS promoter: -15%; NTMT1 inhibitor: 8%

What do the screens show for `CCCCn1c(=N)n(CCCOc2ccc(F)cc2)c2ccccc21`?
SKOV3 invasion: inactive; GPR32 ag: 76*; HTT prom inh: -30%; HTT-AS promoter: -25%; NTMT1 inhibitor: -14%

How did CC1Cc2cc(S(=O)(=O)N(C)c3ccc(Br)cc3)ccc2N1C(=O)C1CC1 (stereo not given) do in these assays?
SKOV3 invasion: -24%; GPR32 ag: -3; HTT prom inh: inconclusive; HTT-AS promoter: -32%; NTMT1 inhibitor: 10%

What do the screens show for `CCN1/C(=C/C(C)=O)Sc2ccc(O)cc21`?
NTMT1 inhibitor: 3%

What do the screens show for `COc1ccc(C)cc1NC(=O)Cn1c(=O)oc2cc(S(=O)(=O)N3CCCCCC3)ccc21`?
SKOV3 invasion: -7%; GPR32 ag: -6; HTT prom inh: inconclusive; HTT-AS promoter: -25%; NTMT1 inhibitor: -5%

Results for COCCN(C(=O)c1cc(OC)c(OC)c(OC)c1)c1nc(-c2ccccc2)cs1 ?
NTMT1 inhibitor: 2%[57.5 µM]

What do the screens show for `CCOC(=O)c1cccc(NS(=O)(=O)c2ccc3[nH]c4c(c3c2)CCCC4)c1`?
SKOV3 invasion: 1%; GPR32 ag: 82*; HTT prom inh: -29%; HTT-AS promoter: -39%; NTMT1 inhibitor: inconclusive

Results for COc1cccc(-c2nnc(SCC(=O)N(C)C3CCCCC3)o2)c1 ?
SKOV3 invasion: inactive; GPR32 ag: 72*; HTT prom inh: 8%; HTT-AS promoter: 1%; NTMT1 inhibitor: -1%

How did CCOc1ccc(-n2nc3ccc(NC(=O)c4ccc(-c5cccc(Cl)c5)o4)cc3n2)cc1 do in these assays?
SKOV3 invasion: 15%; GPR32 ag: -5; HTT prom inh: inconclusive; HTT-AS promoter: -67%; NTMT1 inhibitor: 79µM*

Results for CCN(CCCNC(=O)CSc1cc(=O)n(CC)c2ccccc12)c1cccc(C)c1 ?
SKOV3 invasion: inactive; GPR32 ag: 75*; HTT prom inh: inconclusive; HTT-AS promoter: -26%; NTMT1 inhibitor: inconclusive

How did Cc1ccc(NC(=O)n2ncc3c(C)cccc32)c(C)c1 do in these assays?
SKOV3 invasion: 0%; GPR32 ag: -19; HTT prom inh: 56%; HTT-AS promoter: 7.1µM*; NTMT1 inhibitor: -7%

Results for CC1CCN(S(=O)(=O)c2nnc(NC(=O)c3cccc(Br)c3)s2)CC1 ?
SKOV3 invasion: -9%; GPR32 ag: 73*; HTT prom inh: inconclusive; HTT-AS promoter: -55%; NTMT1 inhibitor: 34%

What do the screens show for `CCCCNC(=O)CSc1c2c(nc3ccc(Cl)cc13)CCCC2`?
SKOV3 invasion: 3%; GPR32 ag: -18; HTT prom inh: -3%; HTT-AS promoter: -14%; NTMT1 inhibitor: -16%

What do the screens show for `O=C(COc1ccccc1)NCCc1csc(-c2ccc(Cl)cc2)n1`?
SKOV3 invasion: 9%; GPR32 ag: 95*; HTT prom inh: inconclusive; HTT-AS promoter: -15%; NTMT1 inhibitor: -3%

Results for COc1ccc(C(=O)NC(c2ccc(Cl)cc2)c2cc(Cl)c3cccnc3c2O)cc1 (stereo not given) ?
SKOV3 invasion: 2%; GPR32 ag: -41; HTT prom inh: 18µM*; HTT-AS promoter: -59%; NTMT1 inhibitor: 13%

How did O=S(=O)(Nc1ccccc1)c1ccc(NCc2ccc(Br)cc2O)cc1 do in these assays?
NTMT1 inhibitor: 2%

What do the screens show for `Cc1cc(C)cc(NC(=O)N2CCN(C)c3ncccc32)c1`?
SKOV3 invasion: inactive; GPR32 ag: -15; HTT prom inh: -4%; HTT-AS promoter: -10%; NTMT1 inhibitor: 11%

How did COc1ccc(-c2nc(CSCC(=O)N3CCN(c4ccc(OC)cc4)CC3)c(C)o2)cc1 do in these assays?
SKOV3 invasion: 17%; GPR32 ag: -7; HTT prom inh: inconclusive; HTT-AS promoter: -22%; NTMT1 inhibitor: -3%

What do the screens show for `COc1ccc(Nc2cc(C(=O)NCCCN(C)Cc3ccccc3)c3ccccc3n2)cc1`?
SKOV3 invasion: inconclusive; GPR32 ag: -33; HTT prom inh: inconclusive; HTT-AS promoter: -18%; NTMT1 inhibitor: -6%

Results for COc1ccc(OC)c(-c2nnc3n2N=C(c2ccc(OC)c(OC4CCCC4)c2)CS3)c1 ?
NTMT1 inhibitor: 18%

What do the screens show for `O=C(Cn1cc(S(=O)(=O)N2CCN(c3ccccc3F)CC2)c2ccccc2c1=O)Nc1ccc(F)cc1Cl`?
SKOV3 invasion: 38%; GPR32 ag: -11; HTT prom inh: -21%; HTT-AS promoter: -16%; NTMT1 inhibitor: inconclusive

What do the screens show for `Cc1ccc(-n2[nH]c(C)c(N=Nc3cccc(-c4cccc(C(=O)O)c4)c3O)c2=O)cc1C`?
SKOV3 invasion: -8%; GPR32 ag: 30; HTT prom inh: 1%; HTT-AS promoter: -33%; NTMT1 inhibitor: 35µM*!

Results for CC(=O)c1cccc(NS(=O)(=O)c2ccc3c(c2)NC(=O)CC(=O)N3)c1 ?
SKOV3 invasion: -9%; GPR32 ag: 0; HTT prom inh: -13%; HTT-AS promoter: -6%; NTMT1 inhibitor: 4%
